# From PubChem
# Most compounds without a hit are left out; they make up all but 19% or so of the library.
# IL1B secr inh – inflammasome signaling inhibition, IL-1 beta readout | THP-1 LPS/ATP IL-1B secretion, AlphaLISA, 16 h; active compounds read low | activity change, % at 57.5 µM | actives 4.7% (n = 360,000) | AID 743279; in the data active = activity change below about -50%; inconclusive = mostly about -30% to -49%
#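 Secreted IL-1B measured by AlphaLISA bead assay after 16 h compound exposure of THP-1 cells; compounds (final up to 57.5 uM) added 1 h before LPS (250 ng/mL) and ATP (1.25 mM) stimulation; lower signal means less secretion.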
# uPA generation – cell surface uPA generation inhibition; cell surface uPA generation assay, qHTS; Potency, µM (doses to about 38.3 µM), for inactives: at the top dose activity change, negative = inhibition, most hits filed as inhibitors; actives 0.31% (n = 330,000); active = well fitted inhibition curve with a large enough effect; inconclusive = small, poorly fitted or top-dose-only effect; inactive = no such curve, though single readings can be large or run the other way; tested in mouse RAW 264.7 cells; note: potency is the fitted concentration of half-maximal effect; nearly all actives have a fitted effect of over 55% in size
# HT1080NT lethal – kills 2HG-producing HT-1080-NT fibrosarcoma cells; HT-1080-NT fibrosarcoma viability, CellTiter-Glo ATP luminescence, 48 h; Potency, µM (top dose mostly 46.1 µM), inactives show at the highest dose activity, negative = less viability, usual class: cytotoxic; actives 1.6% (n = 360,000);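 note: NT is the 2HG producing partner of a matched IDH1 knockdown line; potency is the fitted concentration of half-maximal effect; 0% = DMSO-treated cells and -100% = media-only wells without cells; nearly all actives have a fitted effect of over 55% in size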
#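 HT-1080-NT; 750 cells/well; 5% FBS RPMI; 48 h compound, 37 degrees C; CellTiter-Glo luminescence; curve fitting and curve-class assignment.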
# DT40 TDP1 no CPT – qHTS for Inhibitors of human tyrosyl-DNA phosphodiesterase 1 (TDP1): qHTS in cells in absence of CPT. DT40 Tdp1-/- hTDP1 cells, no CPT, ATP luminescence, 48 h. AID 686978, 2013. Potency, µM (highest dose often 46.2 µM), inactives show at the highest dose activity change, negative = growth inhibition, hits mostly inhibitors. actives 15% (n = 420,000); note: potency is the fitted concentration of half-maximal effect; nearly all actives have a fitted effect of over 55% in size
#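 Camptothecin absent (DMSO only). Human TDP1-complemented DT40 knockout cells, 400 cells/well, 37 °C for minimum 48 hr; ATP measured via CellTiter-Glo, 30 min dark incubation, luminescence.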
# TDP1 cell CPT – growth inhibition of DT40 Tdp1-/-;hTDP1 cells with camptothecin (screen for TDP1 inhibitors) | chicken DT40 Tdp1-/-;hTDP1 cells + 20 nM CPT, ATP luminescence, 48 h | AID 686979 | actives 12% (n = 420,000) | Potency, µM (highest dose often 46.2 µM), for inactives: at the highest dose activity change, negative = growth inhibition, most hits filed as inhibitors; note: potency is the fitted concentration of half-maximal effect; nearly all actives have a fitted effect of over 55% in size
#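 Chicken DT40 Tdp1-/- cells stably complemented with human TDP1 were seeded at 400 cells/well in medium containing 20 nM camptothecin, exposed to pin-transferred compounds, and grown at 37 °C for at least 48 hr. Viability was read as ATP luminescence.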
# HT1080 IDH1KD tx – HT-1080 IDH1 knockdown cell toxicity (counter line). Potency, µM (doses to about 46.1 µM), without a hit: at the highest dose activity, negative = toxicity, hits mostly cytotoxic. actives 2% (n = 360,000). HT-1080 IDH1 knockdown viability, ATP luminescence, 48 h. AID 686971;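 note: potency is the fitted concentration of half-maximal effect; 0% = DMSO wells and -100% = cell-free medium wells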
#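 CellTiter-Glo luminescence after 48 h compound exposure at 37 degrees C of IDH1-knockdown HT-1080 cells in 5% FBS RPMI. %Activity scaled between DMSO wells and cell-free media wells, with curves fitted and assigned curve classes.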
# * = called active by the depositor; ? = inconclusive; · = no result shown; [ ] = dose if it differs, or a comment. Unless noted, calls come from the whole dose curve; as a rule, active = well fitted curve in the direction sought with a large enough effect; inconclusive = small, poorly fitted or top-dose-only effect, or another doubt; inactive = no such curve, though single readings can be large; an effect the other way counts as inactive or inconclusive. Unless noted, % is set by controls: 0 for no effect and ±100 for the full control effect.
SMILES,IL1B secr inh,uPA generation,HT1080NT lethal,DT40 TDP1 no CPT,TDP1 cell CPT,HT1080 IDH1KD tx
O=c1nc(N/N=C/C=C/c2ccccc2)cn[nH]1,-2,3%,?,8.2µM*,?,27%
CCN(CC)C(=O)c1ccc(C(=O)c2ccccc2)cc1,6,13%,-1%,-21%,-16%,2%
CCCCNC(=O)CSc1nc(Cc2ccccc2)nc2ccccc12,-2,-18%,-24%,?,?,-3%
Oc1c(Cl)cc(Cl)cc1/C=C/c1ccc2cccc(O)c2n1,11,-5%,?,?,?,?
Cc1ccc(C(=O)NCCc2nnc3ccc(SCC(=O)Nc4nnc(C)s4)nn23)cc1,1,·,2%,-7%,-22%,4%
CCC(=O)NC(=S)Nc1ccc(NC(=O)COc2ccc(Cl)cc2Cl)cc1,-10,4%,-11%,8.2µM*,16µM*,-6%
CCCNC(=O)C1(C)CCCN(Cc2cccs2)C1 (configuration not stated),2,·,5%,-14%,-3%,0%
COc1cccc(CNc2nc3cc(-c4ccc(C(=O)N5CCN(C)CC5)cc4)sc3c(=O)n2C)c1,-20,·,23µM*,?,21µM*,15µM*
CC(C)(O)C#Cc1ccc(CN2CCc3nnc(CCNC(=O)c4ccco4)n3CC2)cc1,·,·,·,-11%,2%[9.04 µM],·
c1cc(SC2CCCCC2)cc(-c2nc3cnccn3c2NC2CCCCC2)c1,-66*,-1%,?,?,?,?
CCOC(=O)c1c(NC(=O)c2cc(OC)c(OC)c(OC)c2)sc2c1CCCC2,·,·,·,3%,7%,·
CCOC(=O)COc1cccc(C2NC(=O)c3ccccc3O2)c1 (configuration not stated),?,11%,0%,2%,-13%,0%
O=C(CCn1c(=O)[nH]c2ccsc2c1=O)N1CCN(c2cccc(Cl)c2)CC1,-10,3%,-1%,?,-11%,?
CCCCCCCCN(CCCCCCCC)c1ccc(/C=C/c2ccnc3ccccc23)cc1,·,·,·,-21%,-3%,·
COC(=O)[C@@]12CCCN1[C@H](c1ccc(-c3cccc(Cl)c3)cc1)[C@H]1C(=O)N(C)C(=O)[C@H]12,-1,-19%,-5%,9.2µM*,23µM*,-9%
CN(CCc1ccccc1)C(c1ccnc2ccccc12)c1nnnn1-c1ccc2c(c1)OCCO2 (configuration not stated),-4,·,?,16µM*,?,?
COc1ccccc1/C=C/C(=O)NCCc1ccccn1,4,-3%,15%,-4%,1%,-2%
O=C(C[C@H]1C[C@@H]2c3cc(NC(=O)Nc4ccccc4)ccc3O[C@@H]2[C@@H](CO)O1)NCC1CC1,12,·,-5%,?,0%,?
O=C(Cn1ccc2ccccc21)Nc1ccc2c(c1)OCO2,-7,4%,-8%,-29%,21%,-4%
Cc1ccc(Sc2ccc(N3CCC(C(=O)Nc4ccc(Cl)cc4)CC3)nn2)cc1,·,·,·,18µM*,15µM*,·
NC(=O)c1ccccc1NC(=O)Nc1cccc(Cl)c1Cl,-6,-6%,-15%,9.2µM*,5.8µM*,-1%
CCCN1C(=O)C(O)(C2CC(=O)CC(C)(C)O2)c2ccccc21 (configuration not stated),28,-17%,-2%,5.8µM*,5.8µM*,10%
COc1cccc(-c2cc3nc4c(c(N5CCC6(CC5)OCCO6)n3n2)CCC4)c1,-2,7%,6%,26µM*,18µM*,12%
CCC(=O)N1CCc2cc(CNC(=O)Cc3ccc(OC)c(OC)c3)ccc21,·,·,·,?,-23%,·
O=C(Nc1nc2cc3c(cc2s1)OCCO3)c1ccc(N2C(=O)CCC2=O)cc1,9,1%,0%,-19%,2%,2%
SMILES,IL1B secr inh,uPA generation,HT1080NT lethal,DT40 TDP1 no CPT,TDP1 cell CPT,HT1080 IDH1KD tx
CCC/C=C/c1ccc(CN2C(CC(C)C)C(=O)N(Cc3cn(Cc4ccco4)nn3)CCS2(=O)=O)cc1 (configuration not stated),-62*,·,?,?,?,?
CCOc1ncccc1C(=O)N1CCN(Cc2ccc3c(c2)OCO3)CC1,?,0%,-1%,-23%,-13%,-6%
CC1(C)CC(=O)c2cnc(N3CCc4ccccc43)nc2C1,·,-6%,1%,26µM*,?,-3%
CC(C)Oc1ccc(S(=O)(=O)N2CCOCC2)cc1NC(=O)C1CCC1,-2,2%,-9%,-5%,-2%,-4%
COc1cc(/C=N/NC(=S)NCc2ccccc2)ccc1OCC#N,0,5%,-7%,23µM*,21µM*,-11%
CC(=O)Nc1ccc(-c2ccnc3c2CC(C(=O)NCc2ccccc2)O3)cc1 (configuration not stated),60,·,?,0.018µM*,0.023µM*,?
O=C(O)c1cccc(Nc2nc(-c3ccc([N+](=O)[O-])cc3)nc3ccccc23)c1,34,4%,0%,7%,-30%,1%
COc1cc(/C=N/Nc2nc(C)cc(C)n2)ccc1O,24,·,5%,1%,0%,3%
CC(C)(C)OC(=O)C[C@@H]1C/C=C\C[C@@H](CC(=O)N(CCO)Cc2ccccc2)C(=O)NC[C@@H](c2ccccc2)OC1=O,-4,16%,-5%,?,21µM*,0%
NC(=O)[C@@H]1CCCN1C(=O)c1cc(NC(=O)c2ccccc2)cc2ncn(C3CCCC3)c12,·,·,·,-15%,-17%,·
CC(=O)c1sc(N/N=C\c2c(O)ccc3ccccc23)nc1C,74,-7%,?,0.92µM*,0.92µM*,-24%
CCOC(=O)N1CCN(C(=O)c2ccc(CSc3ccc(Cl)cc3)cc2)CC1,-80*,-2%,-25%,7.3µM*,?,?
CCN(C(=O)CSc1cc(-c2ccccc2)c2ccc(OC)cc2n1)C1CCS(=O)(=O)C1 (configuration not stated),-61*,-10%,-27%,?,?,-28%
CCOC(=O)c1c(NC(=O)c2ccoc2C)sc(C(=O)N(C)C)c1C,-20,2%,-16%,23µM*,-28%,-7%
CCOc1cc(CNc2ccc3c(c2)OCCO3)cc(Br)c1OC,22,-14%,2.3µM*,1.2µM*,0.52µM*,1.5µM*
Cc1ccc(-c2cc(C(F)F)n3ncc(C(=O)N4CCCc5ccccc54)c3n2)cc1,12,3%,-2%,-22%,?,-2%
Cn1c(C(=O)N2CCC(C(=O)NCc3ccccc3)CC2)cc2sccc21,-10,-3%,3%,1%,-4%,1%
Cc1cnc(CNc2ncnc3ccc(-c4cccc(NS(C)(=O)=O)c4)cc23)cn1,·,·,·,-13%,?,·
